# Hits are enriched below; roughly 14% of the tested compounds scored in any of these assays.
# FBPA Giardia inh – Giardia lamblia aldolase inhibition. purified Giardia FBPA. 290,000 tested, 0.71% active. Potency, µM (series often up to 59.6 µM), without a hit: top-dose activity, negative = inhibition, most hits filed as inhibitors. A8B2U2; also: potency is read from the fitted curve at half-maximal effect; nearly all actives have a fitted effect of over 55% in size
# Target sequence (A8B2U2 whole entry, looked up): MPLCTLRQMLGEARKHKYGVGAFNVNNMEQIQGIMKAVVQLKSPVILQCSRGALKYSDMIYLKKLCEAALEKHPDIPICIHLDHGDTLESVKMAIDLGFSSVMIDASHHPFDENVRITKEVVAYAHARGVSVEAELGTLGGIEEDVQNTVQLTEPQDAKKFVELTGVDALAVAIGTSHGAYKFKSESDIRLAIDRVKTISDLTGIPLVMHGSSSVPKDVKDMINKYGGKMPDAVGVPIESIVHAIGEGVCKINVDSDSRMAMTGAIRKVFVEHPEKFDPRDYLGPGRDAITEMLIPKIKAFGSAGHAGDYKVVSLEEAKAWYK
#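 Giardia FBPA (40 nM reagent) was preincubated 10 min at RT with compound (up to 57.5 uM final), then substrate plus GAPDH/TPI/NAD/arsenate coupling system with diaphorase/resazurin was added; resorufin fluorescence (525/598 nm) was read after 20 min.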
# HCMV inh – human cytomegalovirus inhibition. HFF cells, HCMV-luciferase reporter, 72 h; stronger effect = lower value. activity change, negative = inhibition, % at 57.5 µM. 410,000 tested, 4.5% active. AID 1259415; in the data active = activity change below about -60%; inconclusive = no clear call, values can overlap the other calls; inactive = above about -39%
#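 Inhibition of viral replication was scored as loss of reporter luminescence in HFFs infected with HCMV-luciferase (MOI 1 PFU/cell) for 72 h; compounds tested at 2 doses, normalized to buffer and Salinomycin controls.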
# Pf growth 96h – inhibits malaria parasite growth, 96 h; P. falciparum luciferase reporter growth, 96 h; Potency, µM (doses to about 28.7 µM), for the others: at the highest dose activity change, negative = inhibition, usual class: inhibitors; 320,000 tested, 6.9% active; AID 504834; also: potency is read from the fitted curve at half-maximal effect
#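 Erythrocytes infected with luciferase-expressing P. falciparum were dispensed at 2% hematocrit and 0.05% parasitemia (final), then incubated with compounds 96 hours at 37 C in 5% CO2. Luminescence after detection reagent addition reported growth.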
# Sm TGR inh – inhibitors of Schistosoma mansoni thioredoxin glutathione reductase | purified TGR, DTNB reduction, TNB absorbance 405 nm | Potency, µM (titrated, usually from 114 µM), without a hit: at the highest dose activity change, negative = inhibition, most hits filed as inhibitors | 360,000 tested, 3% active; also: potency is read from the fitted curve at half-maximal effect; nearly all actives have a fitted effect of over 60% in size
#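 First, TGR (20 nM dispensed) and NADPH were mixed with compound. Second, a 15 min room-temperature incubation followed. Third, further NADPH and then DTNB were added to start the reaction. Finally, TNB absorbance was monitored kinetically.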
# Pf growth 48h – inhibits P. falciparum growth in the first generation, 48 h. P. falciparum luciferase growth in erythrocytes, 48 h. Potency, µM (highest dose often 28.7 µM), for inactives: at the highest dose activity change, negative = inhibition, actives largely listed as inhibitors. 310,000 tested, 5.9% active. AID 504832; also: potency is read from the fitted curve at half-maximal effect
#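 Compounds are pin-transferred into medium, infected erythrocytes (2% hematocrit, 0.1% parasitemia final) are added, and plates sit one parasite generation at 37 C in 5% CO2. Detection reagent is then added and luminescence measured.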
# * hit, by the source's call; ? = inconclusive; / = no result shown; ! = a repeat was not active; [ ] = dose if it differs, or a comment. Unless noted, calls follow the shape of the dose curve; as a rule, active = well fitted curve in the direction sought with a large enough effect; inconclusive = small, poorly fitted or top-dose-only effect, or another doubt; inactive = no such curve, though single readings can be large; an effect the other way counts as inactive or inconclusive. % is scaled to controls: 0 for no effect and ±100 for the full control effect.
SMILES,FBPA Giardia inh,HCMV inh,Pf growth 96h,Sm TGR inh,Pf growth 48h
COc1ccccc1N1CCN(C(=O)C2c3ccccc3Oc3ccccc32)CC1,-1%,?,?,-9%,?
COCc1cccc(-c2csc(C(C)(O)c3ccc(OC)cc3)n2)c1 (centres undefined),/,-10,/,/,/
Cc1cccc(C(=O)Nc2ccc3nc(SCCOc4ccccc4)sc3c2)c1,/,-11,/,-5%,/
CCCc1cc(=O)oc2cc(C)cc(OC(C)C(=O)NCCCn3ccnc3)c12 (centres undefined),-5%,-29,2.6µM*,5%,4.1µM*
COc1c(C)cc(S(=O)(=O)NCc2ccco2)c(C)c1C,4%,-6,?,-22%,?
O=C(CSc1nc(-c2cccc(F)c2)[nH]c1-c1ccccc1)Nc1ccc2c(c1)OCCO2,/,-106*,/,4%,/
C[C@H](CO)N1C[C@H](C)[C@@H](CN(C)S(=O)(=O)c2ccc(F)cc2)Oc2ccc(NC(=O)Nc3ccc(C(F)(F)F)cc3)cc2C1=O,/,-15,/,/,/
O=C(CNC(=O)c1ccccc1F)NNC(=O)c1ccccc1O,/,1,39%,-1%,15%
COCCN(C(=O)CSc1nc2ccccc2c(=O)n1CC(C)C)c1c(N)n(Cc2ccccc2)c(=O)[nH]c1=O,17%,-30,-51%,-15%,10µM*
C(=N\NC1=Nc2cccc3cccc1c23)/c1ccccn1,?,-80*,?,8%,?
CCCn1c(NC(=O)CSCC(=O)Nc2cc(C)on2)nc2ccccc21,/,-24,?,1%,?
Cc1ccc(-c2nc3ccccc3n3c(C)nnc23)cc1,6%,/,84%,-1%,-15%
COc1ccc(CN2CCN(CC(O)Cn3c4ccccc4c4ccccc43)CC2)cc1 (centres undefined),6%,-11,?,9%,3.3µM*
C=CCOC(=O)C1=C[C@H](c2csc3ccccc23)[C@@H](CCCO)[C@H](OCC)O1,-7%,8,?,-4%,?
CSc1nsc(SCc2cnc(C)nc2N)n1,-16%,-8,/,40µM*,20%
CCC(CC)C(=O)Nc1c2c(nn1-c1ccc(OC)cc1)CS(=O)C2 (centres undefined),8%,-18,0.033µM*,3%,/
O=S(=O)(NC1CC1)c1ccc(S(=O)(=O)N2CCCC(c3nc(-c4cccnc4)no3)C2)cc1 (centres undefined),1%,-66*,-3%,1%,?
O=C(CSc1nnc(-c2ccncc2)n1Cc1ccco1)Nc1ccccc1F,9%,?,4%,50µM*,2%
CC(C)NS(=O)(=O)c1ccc(OCC(=O)N2CCCC2)c(Cl)c1,0%,-10,/,2%,-1%
COCCNC(=O)C1=CC(c2ccc3c(c2)OCO3)=NS(=O)(=O)N1C,/,4,/,-9%,/
COc1cc2ccccc2cc1C(=O)Nc1ccc(N2CCN(C)CC2)cc1,1%,6,/,11%,?
CCOc1ccccc1/C=C/c1onc(C)c1S(=O)(=O)N1CCC(C(=O)N2CCCCCC2)CC1,/,-40,?,3%,7.4µM*
COc1cccc(NC(=O)c2ccc3c(c2)OCO3)c1,4%,65,9.3µM*,0%,223%
CN1C(=O)C(=Cc2sc(=O)n(-c3ccccc3)c2N(C)C)C(=O)N(C)C1=O,-7%,-60*,-28%,7%,?
Cc1ccc(C)n1-c1c(C(=O)NN)cnn1-c1ccccc1,-8%,3,?,-5%,10µM*
C[C@H](NC(=O)c1nc[nH]c1C(=O)NCCCCCNC(=O)OC(C)(C)C)c1ccccc1,/,-36,5.2µM*,0%,10µM*
CCc1ccc(NC(=O)c2sc3nc(C)nc(N4CCN(c5ccccn5)CC4)c3c2C)cc1,5%,?,3%,0%,-7%
CCN(CC)c1ccc(NC(=S)NC(=O)C2CCC2)cc1,/,-5,12µM*,?,-29%

# Bioassay records from PubChem BioAssay.
